Only some compounds are listed: those with a hit (about 11% of all), similar ones and a draw of the others.
HTT ATP protect – qHTS Multiplex Assay to Identify Dual Action Probes in a Cell Model of Huntington: Cytoprotection (ATP) | PC12 HTT-Q103 induced, cytoprotection, ATP luminescence, 40 h | Potency, µM (doses to about 56.4 µM), for the others: cytoprotection (ATP increase), usual class: activators | 0.14% of 230,000 active; further: potency means the concentration at half of the fitted maximal effect; % of control where 0% means no effect; nearly all actives have a fitted effect of over 45% in size
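Stable PC12 Q103-GFP cells in serum-supplemented, phenol red-free DMEM; induction by tebufenozide at 100 nM final; compound dose series; cell viability quantified luminescently from ATP.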
PNC inhibitor – High Content Assay for Compounds that inhibit the Assembly of the Perinucleolar Compartment | PC3M PTB-GFP, PNC prevalence imaging, 16 h; active compounds read low | activity change (PNC), negative = inhibition, % at 10 µM | 3.1% of 140,000 active;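 active means readout at or below -70, meaning at least 70% loss of cells showing the perinucleolar compartment, a nuclear body marking cancer cells; inconclusive means readout between -30 and a set limit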;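 further: plate controls were DMSO wells for no effect and camptothecin positive control wells for full effect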
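PC3M cells stably expressing PTB-GFP, 750–1000 cells/well, treated 16 h at 37 °C with compound (23 nl of library stock), in duplicate. After paraformaldehyde fixation and Hoechst stain, imaged at 20x; PNC prevalence scored by image analysis.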
ALDH1A1 inh – qHTS Assay for Inhibitors of Aldehyde Dehydrogenase 1 (ALDH1A1); Aldehyde dehydrogenase 1A1 (Homo sapiens), P00352; Purified ALDH1A1, NADH fluorescence, propionaldehyde substrate; Potency, µM (doses to about 75.3 µM), for the others: top-dose activity, negative = inhibition, actives largely listed as inhibitors; 7.3% of 220,000 active; active means well fitted inhibition curve with a large enough effect, not every such curve was filed as active; inconclusive means small, poorly fitted or top-dose-only effect, or another doubt; inactive means no such curve, though single readings can be large or run the other way;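 further: potency means the concentration at half of the fitted maximal effect; plate controls were no enzyme wells and a reference inhibitor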
CBFb RUNX1 block – qHTS Assay for Compounds Blocking the Interaction Between CBF-beta and RUNX1 for the Treatment of Acute Myeloid Leukemia | Runt-related transcription factor 1 (Homo sapiens) + Core-binding factor subunit beta … | AlphaScreen CBFb-His/RUNX1-biotin binding, biochemical | Potency, µM (doses to about 59.8 µM), inactives show at the highest dose activity, negative = inhibition, usual class: inhibitors | 230,000 tested, under 10 active; further: % of control where 0% means no effect
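His-tagged CBF-beta and biotinylated RUNX1 (30 nM each) were premixed 20 min at room temperature, exposed to compound for 15 min, then given nickel-chelate and streptavidin AlphaScreen beads (50 ng each). After 90 min, AlphaScreen signal was read.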
HPGD block – qHTS Assay for Inhibitors of HPGD (15-Hydroxyprostaglandin Dehydrogenase); Potency, µM, for the others: top-dose activity change, negative = inhibition, actives largely listed as inhibitors; 4.3% of 150,000 active; purified HPGD, NADH fluorescence kinetic, PGE2 substrate; 15-hydroxyprostaglandin dehydrogenase [NAD(+)] (Homo sapiens), P15428; active means well fitted inhibition curve with a large enough effect, not every such curve was filed as active; inconclusive means small, poorly fitted or top-dose-only effect, or another doubt; inactive means no such curve, though single readings can be large or run the other way; further: potency means the concentration at half of the fitted maximal effect; on the % scale 0 is the no-effect control and ±100 the full control effect
Target sequence (P15428 whole entry, looked up): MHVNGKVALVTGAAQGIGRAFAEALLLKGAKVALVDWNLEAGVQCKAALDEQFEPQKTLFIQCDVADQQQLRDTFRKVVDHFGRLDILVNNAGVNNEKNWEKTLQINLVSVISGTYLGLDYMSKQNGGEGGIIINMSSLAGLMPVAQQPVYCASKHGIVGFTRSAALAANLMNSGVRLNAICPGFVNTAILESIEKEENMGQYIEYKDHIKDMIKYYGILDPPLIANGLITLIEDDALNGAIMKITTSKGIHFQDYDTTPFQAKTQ
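20 nM HPGD preincubated 15 min at room temperature with compound in 50 mM Tris-HCl pH 8, 0.01% Tween 20. Started with 1 mM NAD+ and 30 uM prostaglandin E2; NADH fluorescence (360/450 nm) read 5 times over 30-s intervals, last minus first.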
HttQ103 aggreg – qHTS Multiplex Assay to Identify Dual Action Probes in a Cell Model of Huntington: Aggregate Formation (GFP). 1.1% of 220,000 active. Potency, µM (highest dose often 46.1 µM), for inactives: at the highest dose activity change, negative = inhibition, hits mostly inhibitors. PC12 HttQ103-GFP aggregates, Acumen cytometry, 40 h; further: potency means the concentration at half of the fitted maximal effect; on the % scale 0 is the no-effect control and ±100 the full control effect; nearly all actives have a fitted effect of over 60% in size
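Read-out: GFP aggregate count by laser scanning cytometer (488 nm excitation, 500-530 nm emission, 1–25 µm objects >6 SD above background). Cells: PC12, inducible HTTex1-Q103-GFP, 100 nM tebufenozide; compounds titrated.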
The depositor's hits bear a star; u = inconclusive; x = not tested or not shown; [ ] = another dose, or the depositor's remark. Unless noted, the call rests on the fitted dose curve; in most records, active means well fitted curve in the direction sought with a large enough effect; inconclusive means small, poorly fitted or top-dose-only effect, or another doubt; inactive means no such curve, though single readings can be large; an effect the other way counts as inactive or inconclusive.

SMILES	HTT ATP protect	PNC inhibitor	ALDH1A1 inh	CBFb RUNX1 block	HPGD block	HttQ103 aggreg
N#CC(C#N)=Cc1cc2ccccc2nc1N1CCOCC1	14%[10 µM]	3	11µM*	1%	0%	11%
O=C(c1cccc(F)c1F)N1CCCC1	-3%[10 µM]	104	-3%	-1%	28µM*	16%
O=c1c(C/C=C/c2ccccc2)c(O)ccn1CCc1c[nH]c2ccccc12	19%	x	40µM*	1%	x	13%
CCNc1ccc(C(=O)NN=C2CCCC2)cc1[N+](=O)[O-]	-83%	x	2.2µM*	-49%	x	u
O=C(OCC(=O)N1CCc2ccccc21)c1cncc(Br)c1	2.2µM*	x	-12%	-4%	x	u
N#CCCn1cc(C(=O)Nc2ccc([N+](=O)[O-])cc2)c(-c2cccs2)n1	x	73	22µM*	12%	-15%	-4%
CCCn1cnc2c(c1=O)c1nc3ccccc3nc1n2Cc1ccccc1OC	-28%	u	4µM*	0%	u	6%
Cc1ccc(/C(N)=N/OC(=O)c2ccc(C)cc2Cl)cc1	-14%[10 µM]	2	-1%	12%	u	-17%
CCn1c(CC(=O)Nc2cccc(OC)c2)nnc1SCC(=O)N1CCN(c2ccccc2)CC1	-38%[0.074 µM]	-85*	5%	3%	1%	13%
C[C@H]1CS(=O)(=O)CCN1/N=C\c1ccc([N+](=O)[O-])o1	2%[40.3 µM]	x	u	-24%[21.7 µM]	-6%	-6%[20.6 µM]
CC[C@@H]1OC(=O)[C@@H](C)[C@H](O[C@H]2C[C@@](C)(OC)[C@@H](O)[C@H](C)O2)C(C)[C@H](O[C@H]2O[C@@H](C)C[C@@H](N(C)C)[C@@H]2O)[C@@](C)(O)C[C@H](C)C(=O)[C@@H](C)[C@H](O)[C@@]1(C)O (stereo partly drawn)	27%[1.9 µM]	x	-5%	2%[21.7 µM]	-7%	x
O=C(NCc1cccs1)c1ccc(N2CCCC2=O)cc1	-40%	-20	2%	-7%	20µM*	0%
Cc1ccc(CNC(=O)CSc2ccsc2[N+](=O)[O-])cc1	31%[10 µM]	x	1%	-8%	x	3%
COc1ccc2[nH]c(=O)c(CN(Cc3nnnn3Cc3ccccc3)CC3CCCO3)cc2c1 (stereo not drawn)	-15%[10 µM]	28	u	3%	-25%	19%
Clc1ccc(Cn2ncc3c(NCc4ccccc4)ncnc32)c(Cl)c1	x	-3	u	3%	20µM*	9%
COCOc1cc(OC)ccc1C(=O)/C=C\c1ccc2c(c1)OCO2	19%[10 µM]	x	-17%[13.5 µM]	-6%[13.1 µM]	x	x
CCCCC/C=C\C/C=C\CCCCCCCCCC(=O)NCCCC(=O)O	u	x	-1%	11%	-4%	x
CCCCOC(=O)Sc1nc2ccccc2o1	-9%	8	u	2%	-26%	2%
FC(F)(F)Oc1ccc(NC(=S)NCCCN2CCOCC2)cc1	-40%	x	9%	3%	x	-3%
O=C(NCCSc1c[nH]c2ccccc12)c1ccc(Br)o1	29%[10 µM]	-119*	-11%	-5%	7.1µM*	-6%
COc1ncc2ncc(=O)n(Cc3ccc(F)cc3)c2n1	3%	x	13%	x	-30%	x
O=C(Cn1c(CO)nc2ccccc21)NCc1ccc2c(c1)OCO2	-3%[10 µM]	x	-4%	2%	x	-18%[9.22 µM]

From PubChem BioAssay
